This is an account of results in publication PMC7862700, “An all-to-all approach to the identification of sequence-specific readers for epigenetic DNA modifications on cytosine”.

What all share (experiment): DAPPL (digital affinity profiling via proximity ligation, sequencing); 10 mM Tris-HCl pH 7.5, 50 mM NaCl, 1 mM DTT, 4% glycerol, room temperature, 30 min; GST-TFs on glutathione beads, 16-mer random dsDNA library, 0.1% formaldehyde crosslink after washing; high values mean tight binding
What all share (details): protein: recombinant; tags: N-terminal GST; dsDNA, one strand shown

One assay concerns the target T1, GABPA (Homo sapiens, UniProt Q06546 1-454).
T1 sequence: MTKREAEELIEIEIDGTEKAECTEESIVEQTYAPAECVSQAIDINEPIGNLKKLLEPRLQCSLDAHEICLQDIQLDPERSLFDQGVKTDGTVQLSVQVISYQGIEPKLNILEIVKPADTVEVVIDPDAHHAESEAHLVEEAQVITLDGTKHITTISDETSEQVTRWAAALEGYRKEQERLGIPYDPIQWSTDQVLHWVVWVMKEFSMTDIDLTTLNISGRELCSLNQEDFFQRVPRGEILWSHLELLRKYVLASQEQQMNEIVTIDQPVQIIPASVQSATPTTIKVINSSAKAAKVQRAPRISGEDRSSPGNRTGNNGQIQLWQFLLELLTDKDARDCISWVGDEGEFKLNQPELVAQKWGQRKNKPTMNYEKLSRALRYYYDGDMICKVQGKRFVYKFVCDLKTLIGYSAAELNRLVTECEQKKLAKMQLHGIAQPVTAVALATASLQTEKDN
In short, it runs like this: (§1)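 Each value of binding signal is a hexamer's read frequency for a factor divided by the same hexamer's frequency in the tag-only sample. Barcoded, bead-captured GST fusions of human transcription factors made in yeast were pooled with that sample and incubated with 200 nmole of a random double-stranded 16-mer DNA library in Tris/NaCl/DTT/glycerol buffer at room temperature for 30 min. Washing, 0.1% formaldehyde crosslinking, proximity ligation, PCR and Illumina NextSeq500 sequencing followed.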

The target in another assay is ELF1 (Homo sapiens, UniProt P32519 1-619). In short, it runs like this:
as §1

The next assay concerns the target ETV5 (Homo sapiens, UniProt P41161 1-510). In short, it runs like this:
as §1

A further assay deals with T2, SPIC (Homo sapiens, UniProt Q8N5J4 1-248).
T2 sequence: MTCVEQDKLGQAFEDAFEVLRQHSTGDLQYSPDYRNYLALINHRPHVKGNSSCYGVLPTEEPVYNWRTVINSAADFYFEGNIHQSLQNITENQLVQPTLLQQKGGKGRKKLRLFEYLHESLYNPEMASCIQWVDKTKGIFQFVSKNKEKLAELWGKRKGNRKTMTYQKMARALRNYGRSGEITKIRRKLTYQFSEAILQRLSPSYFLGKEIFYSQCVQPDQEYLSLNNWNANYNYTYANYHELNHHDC
In short, it runs like this:
as §1

The target in a further assay is T3, ELK4 (Homo sapiens, UniProt P28324-2 1-405).
T3 sequence: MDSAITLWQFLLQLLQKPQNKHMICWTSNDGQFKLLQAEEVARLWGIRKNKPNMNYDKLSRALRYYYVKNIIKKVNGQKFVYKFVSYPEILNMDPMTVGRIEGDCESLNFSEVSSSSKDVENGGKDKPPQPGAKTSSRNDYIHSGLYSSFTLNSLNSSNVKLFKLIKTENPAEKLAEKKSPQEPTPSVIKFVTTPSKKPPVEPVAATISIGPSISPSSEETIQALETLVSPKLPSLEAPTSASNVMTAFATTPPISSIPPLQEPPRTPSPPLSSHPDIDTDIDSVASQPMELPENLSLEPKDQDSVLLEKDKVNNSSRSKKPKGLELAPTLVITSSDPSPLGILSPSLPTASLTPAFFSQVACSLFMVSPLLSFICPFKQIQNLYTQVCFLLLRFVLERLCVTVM
In short, it runs like this:
as §1

The next assay addresses T4, ETV7 (Homo sapiens, UniProt Q9Y603 1-341).
T4 sequence: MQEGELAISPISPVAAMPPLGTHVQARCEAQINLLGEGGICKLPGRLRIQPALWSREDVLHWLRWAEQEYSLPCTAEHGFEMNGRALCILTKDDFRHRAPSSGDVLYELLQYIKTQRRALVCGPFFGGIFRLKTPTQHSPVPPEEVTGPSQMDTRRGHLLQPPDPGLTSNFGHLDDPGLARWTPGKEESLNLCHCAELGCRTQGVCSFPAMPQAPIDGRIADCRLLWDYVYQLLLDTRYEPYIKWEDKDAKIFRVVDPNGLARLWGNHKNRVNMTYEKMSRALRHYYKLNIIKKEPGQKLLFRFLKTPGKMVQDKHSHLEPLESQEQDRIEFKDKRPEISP
In short, it runs like this:
as §1

In the next assay the target is T5, ETV3 (Homo sapiens, UniProt P41162-2 1-143).
T5 sequence: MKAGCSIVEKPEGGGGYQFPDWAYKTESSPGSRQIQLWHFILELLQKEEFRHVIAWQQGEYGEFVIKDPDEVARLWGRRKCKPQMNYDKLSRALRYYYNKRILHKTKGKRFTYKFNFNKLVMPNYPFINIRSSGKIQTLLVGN
In short, it runs like this: as §1

The target of a further assay is ETV6 (Homo sapiens, UniProt P41212 1-452). In short, it runs like this:
as §1

Chain of ELF1 (P32519 whole entry): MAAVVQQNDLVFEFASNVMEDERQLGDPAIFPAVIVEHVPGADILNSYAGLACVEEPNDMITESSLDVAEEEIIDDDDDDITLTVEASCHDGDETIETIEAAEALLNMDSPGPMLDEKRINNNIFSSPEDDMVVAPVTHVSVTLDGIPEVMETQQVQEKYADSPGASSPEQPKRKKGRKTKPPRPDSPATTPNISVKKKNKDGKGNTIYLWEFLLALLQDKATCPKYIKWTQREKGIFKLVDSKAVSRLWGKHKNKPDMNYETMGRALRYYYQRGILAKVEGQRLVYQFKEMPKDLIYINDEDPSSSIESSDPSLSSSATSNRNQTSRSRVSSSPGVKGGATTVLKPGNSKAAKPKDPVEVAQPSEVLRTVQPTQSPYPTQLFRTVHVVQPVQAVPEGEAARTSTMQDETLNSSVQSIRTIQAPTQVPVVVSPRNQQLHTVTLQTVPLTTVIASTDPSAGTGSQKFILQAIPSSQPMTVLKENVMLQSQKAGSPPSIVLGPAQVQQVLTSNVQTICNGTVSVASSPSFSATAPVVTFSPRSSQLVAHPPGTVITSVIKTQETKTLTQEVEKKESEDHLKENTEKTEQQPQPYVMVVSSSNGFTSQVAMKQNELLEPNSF
Chain of ETV6 (P41212 whole entry): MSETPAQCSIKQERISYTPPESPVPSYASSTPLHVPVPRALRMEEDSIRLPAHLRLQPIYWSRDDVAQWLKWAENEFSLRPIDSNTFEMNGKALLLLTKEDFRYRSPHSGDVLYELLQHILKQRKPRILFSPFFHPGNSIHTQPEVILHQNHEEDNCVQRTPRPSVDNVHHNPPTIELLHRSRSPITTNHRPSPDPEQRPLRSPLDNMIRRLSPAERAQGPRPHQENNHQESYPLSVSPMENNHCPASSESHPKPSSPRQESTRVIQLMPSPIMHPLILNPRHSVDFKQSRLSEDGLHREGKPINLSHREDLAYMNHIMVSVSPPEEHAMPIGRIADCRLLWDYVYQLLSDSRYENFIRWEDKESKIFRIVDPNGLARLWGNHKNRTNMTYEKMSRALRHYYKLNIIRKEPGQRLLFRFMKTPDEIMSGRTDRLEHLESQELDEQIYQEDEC
Chain of ETV5 (P41161 whole entry): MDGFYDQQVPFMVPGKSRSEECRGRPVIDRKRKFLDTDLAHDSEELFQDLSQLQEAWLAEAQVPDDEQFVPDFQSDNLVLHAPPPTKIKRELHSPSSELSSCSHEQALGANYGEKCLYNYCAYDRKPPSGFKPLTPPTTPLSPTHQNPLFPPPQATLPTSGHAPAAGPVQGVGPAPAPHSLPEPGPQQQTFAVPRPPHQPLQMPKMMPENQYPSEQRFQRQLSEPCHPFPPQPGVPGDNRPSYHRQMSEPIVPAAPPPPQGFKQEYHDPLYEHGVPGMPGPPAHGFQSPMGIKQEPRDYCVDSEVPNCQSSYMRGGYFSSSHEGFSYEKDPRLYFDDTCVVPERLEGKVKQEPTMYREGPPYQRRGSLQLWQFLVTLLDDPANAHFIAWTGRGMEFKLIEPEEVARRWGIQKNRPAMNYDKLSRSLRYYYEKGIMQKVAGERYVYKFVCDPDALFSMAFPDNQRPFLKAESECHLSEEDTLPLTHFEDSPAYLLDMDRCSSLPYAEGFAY

For the sequence CGACGG, the binding signal in the assay with GABPA was 1.09 fold enrichment (6-mer frequency, TF over GST control); in the assay with ELF1, 1.01 fold enrichment (6-mer frequency, TF over GST control); in the assay with ETV5 it was 1 fold enrichment (6-mer frequency, TF over GST control); with SPIC it was 1.15 fold enrichment (6-mer frequency, TF over GST control); with ELK4, 1.02 fold enrichment (6-mer frequency, TF over GST control); with ETV7 it was 1.13 fold enrichment (6-mer frequency, TF over GST control). Also, the binding signal is 1.05 fold enrichment (6-mer frequency, TF over GST control) with ETV3 and 1.03 fold enrichment (6-mer frequency, TF over GST control) with ETV6.
